Assay results published in PubChem BioAssay (EPA / NIEHS).
Calls of active or inactive are those of the source. How the source made its calls: active means hit-call score of the fitted dose curve at least 0.9, where 1 is the maximum; inactive means score below 0.9.

These compounds were tested on Pro-epidermal growth factor (Homo sapiens) (UniProt P01133) (assay: LTEA_HepaRG_EGF: Life Technologies and Expression Analysis (LTEA) Assay for Epidermal growth factor (EGF) using HepaRG (AID 2283489)). Conditions: mRNA level, 48 h; actives raise or lower the signal.
Description: LTEA_HepaRG is a cell based, multiplexed-readout assay that uses HepaRG, a human liver cell line, with measurements taken at 48 hours after chemical dosing on a 96-well plate.LTEA_HepaRG_EGF is one of 102 assay component(s) measured in the LTEA HepaRG cell culture assay. It is a marker of Cell proliferation, survival, death.Data from the assay component LTEA_HepaRG_EGF was analyzed into 1 endpoint. This assay endpoint, LTEA_HepaRG_EGF, was analyzed with bidirectional fitting relative to DMSO as the negative control and baseline of activity. Using a type of inducible reporter, measures of mRNA induction for gain or loss-of-signal activity can be used to understand regulation of transcription factor activity. To generalize the intended target to other relatable targets, this assay endpoint is annotated to the growth factor intended target family, where the subfamily is EGF-like domain.
A total of 1060 chemcials from the ToxCast library were tested in eight-point concentration-response experiments. Cell culture and cytotoxicity assays were conducted at Thermo Fisher Scientific's Custom Services facility (Madison, WI). A single lot of human HepaRG cells (Thermo Fisher Scientific, Frederick, MD) was used for the cell culture experiments. 96-well format collagen type I coated plates of human HepaRG cells were prepared using established methods. Briefly, cryopreserved HepaRG cells were thawed, plated at a density of approximately 100,000 cells/well in HepaRG Thaw, Plate, and General Purpose media (HPRG770, Thermo Fisher Scientific), and incubated for 48 hours. 0.5% DMSO was selected as vehicle control to balance the requisite need of DMSO in HepaRG cultures to maintain differentiation (for example, baseline metabolism, proportions of hepatocytes vs. cholangiocytes), while enabling further hepatic receptor pathway activation (for example, PXR and CAR) in response to chemical exposure. 48 hours after plating, the culture medium was replaced with HepaRG Serum-Free Incudtion Media. Cells were exposed to each test chemical in duplicate and maintained in CO2 incubators for another 48 hours. Chemical plates were thawed to room temperature and 200x concentrations of treatment groups were prepared. 8-point conentration-reponse curves were made with the highest exposure at 100 uM, followed by half-log dilutions, all in 0.5% DMSO. Each test plate contained variouse controls, induction positive controls (1mM phenobarbital), cytotoxicity positive controls ([…] aflatoxin B1), vehicle controls (0.5% DMSO), and total lysis controls (0.5% DMSO). Cell morphology images were taken using an Essen IncuCyte FLR automated microscope, with six 96-well plates imaged in about 24 minutes. Images were captured and exported and JPEG files. Spent culture media was transfered to black-well plates for the LDH assay, and remaining media was sorted at -80 C for later use. Cells were treated with RLT buffer and frozen until shipped for gene expression analysis. Total RNA was isolated from the cell suspension in 75 uL of Buffer RLT (Qiagen, Germantown, MD 20874) by Quintiles/Expression Analysis (Durham, NC) using a custom isolation procedure. Total RNA from each plate well was transferred to a preamplification plate. Fluidigm's 96.96 Dynamic ArrayTM (Fluidigm, Amsterdam, the Netherlands) technology was used for gene expression analyses by quantitative reverse transcription polymerase chain reaction (qRT-PCR, performed by Quintiles/Expression Analysis, Durham, NC)89. Standard TaqManTM Assays (Applied Biosystems/ThermoFisher Scientific, Foster City, CA) were used to assess the expression of 93 genes selected based on their selectivity and sensitivity to important hepatic receptors known to be modulated by environmental chemicals; importance in human hepatocyte functionality; and hepatotoxicity. […]

Structure (SMILES) | outcome | AC50
NCCO | inactive | –
Cc1ccc(C)c(O)c1C | inactive | –
Cc1nc(-c2ccc3c(c2)CCN(CCC2CCC(NC(=O)/C=C/c4ccc(F)cc4)CC2)CC3)no1 (stereo not given) | inactive | –
Nc1ccccc1N | inactive | –
CN1CCCC1=O | inactive | –
CC(=O)Oc1ccccc1C(=O)O | inactive | –
C=CCOC(=O)c1ccccc1C(=O)OCC=C | inactive | –
OC[C@@H](O)[C@@H](O)[C@H](O)[C@H](O)CO | inactive | –
CC1(C)CC(N=C=O)CC(C)(CN=C=O)C1 (stereo not given) | inactive | –
CCNc1cccc(C)c1 | inactive | –
CC(=O)C(C)=CC1C(C)=CCCC1(C)C (stereo not given) | inactive | –
Cc1ccc2ncccc2c1 | inactive | –
CCCCCCCC=O | inactive | –
O=c1c(O)c(-c2ccc(O)c(O)c2)oc2cc(O)cc(O)c12 | inactive | –
CCCCCCCCCCCCCCCCCC(=O)O | inactive | –
Cc1nc(C)nc(N2C[C@@H](C)N(c3ccnc([C@@H](C)O)n3)[C@@H](C)C2)n1 | inactive | –
COCCOC[C@H](CC1(C(=O)NC2CCC(C(=O)O)CC2)CCCC1)C(=O)Oc1ccc2c(c1)CCC2 (stereo not given in full) | inactive | –
CCCCCCCCCCCC(=O)OC | inactive | –
Cc1c(C(=O)O)c(O)cc2c1C(=O)c1c(O)c([C@@H]3O[C@H](CO)[C@@H](O)[C@H](O)[C@H]3O)c(O)c(O)c1C2=O | inactive | –
O=C(OCCCCCOC(=O)c1ccccc1)c1ccccc1 | – | 2170 nM (active)

Structure (SMILES) | outcome | AC50
COc1ccc(C)cc1N | inactive | –
NCC1(Cc2noc(=O)[nH]2)CCCCC1 | inactive | –
O=C(O)Cc1ccccc1Nc1c(Cl)cccc1Cl | inactive | –
CCCCC(CC)COC(=O)CC(C(=O)OCC(CC)CCCC)S(=O)(=O)O (stereo not given) | inactive | –
Cc1cc(=O)[nH]c(=S)[nH]1 | inactive | –
COCCOCCOC | – | 1090 nM (active)
CCCCCCCCCCCCCCCC | inactive | –
CCCc1cc(=O)[nH]c(=S)[nH]1 | inactive | –
FC(F)(F)C(F)(F)C(F)(F)C(F)(F)C(F)(F)C(F)(F)CCI | inactive | –
CCCCc1ccc2c(n1)[C@@H](c1ccc(OC)cc1C[C@H](C)C(=O)O)[C@H](C(=O)O)[C@H]2c1ccc2c(c1)OCO2 | inactive | –
CCCCCCCCCCO | inactive | –
CC(C)c1ccc(C(=O)N=C(N)N)cc1S(C)(=O)=O | – | 690 nM (active)
Oc1ccc2ccccc2c1N=Nc1ccccc1 | inactive | –
NS(=O)(=O)c1cc2c(cc1Cl)NCNS2(=O)=O | inactive | –
O=[N+]([O-])C(CO)(CO)CO | inactive | –
CCCCOC(=O)CCCCCCCCC(=O)OCCCC | inactive | –
CNC(=O)[C@H]1O[C@@H](n2cnc3c(NCc4cc(Cl)ccc4OCc4cc(C)no4)ncnc32)[C@H](O)[C@@H]1N | inactive | –
O=c1[nH]cc(F)c(=O)[nH]1 | inactive | –
O=C(N[C@@H](Cc1ccccc1)[C@@H](O)C(=O)N1C[C@@H](O)[C@@H](O)C1)c1cc2cc(Cl)ccc2[nH]1 | inactive | –
Oc1ccc2c(c1)OC[C@@H](N1CCC(O)(c3ccc(F)cc3)CC1)[C@H]2O | inactive | –
